Bioassay records (PubChem BioAssay)
SRC3 inh: inhibits human SRC3 coactivator. 360,000 compounds, 0.17% hits. inhibition, % at 3.6 µM. Q9Y6Q9. HEK293 GAL4-SRC3 luciferase reporter, luminescence;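 active = inhibition above a per-campaign cutoff, the mean of all compounds plus 3 SD, cut at about 60% in these data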;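 also: 0% = DMSO-treated cells and 100% = gossypol-treated cells at 36 µM; higher means less SRC3-driven luciferase light from the GAL4 reporter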
SRC2 inh: human SRC2 (NCOA2) inhibition; Q15596; HEK293 GAL4-SRC2 luciferase reporter, luminescence; inhibition, % at 9 µM; 370,000 compounds, 0.17% hits; AID 651957;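 active = inhibition above the mean inhibition of all tested compounds plus 3 SD, set per campaign, cut at about 52% in these data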;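 also: 0% = DMSO treated cells and 100% = cells given Gossypol at 36 µM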
NR5A2 inv ag: NR5A2 inverse agonism in reporter assay | HEK293T StAR-luciferase reporter, LRH-1 transfected, 24 h | inhibition, % at 3.6 µM | 360,000 compounds, 0.13% hits;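 active = inhibition above the mean inhibition of all tested compounds plus 3 SD, cut at about 73% in these data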;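 also: 0% = DMSO wells and 100% = reporter-only cells lacking LRH-1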
EBV LMP1 NFkB: Epstein-Barr LMP1 NF-kappaB reporter inhibition; 350,000 compounds, 0.69% hits; LMP1-induced NF-kappaB luciferase reporter cells, luminescence; AID 504558; inhibition, % at 12.5 µM; in the data active = inhibition above about 41%;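 also: 0% = neutral control wells and 100% = reference inhibitor control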
NCOA1 inh: human NCOA1 inhibition; Q15788; HEK293 GAL4-SRC1 luciferase reporter, luminescence; inhibition, % at 3.6 µM; 360,000 compounds, 0.12% hits; AID 588354;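 active = inhibition above the campaign mean plus 3 SD, with each screening campaign given its own cutoff, cut at about 60% in these data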;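 also: 0% = DMSO treated cells and 100% = gossypol at 36 µM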
* hit, by the source's call; · = no result shown; ! = not active in a repeat. The list is not random: actives were taken first. Their share in the collection is about 0.78%.

SMILES	SRC3 inh	SRC2 inh	NR5A2 inv ag	EBV LMP1 NFkB	NCOA1 inh
Nc1ccc(Oc2ccccc2-c2ccccc2)cc1	58	83*	48	29	44
CCN(CC)Cc1cc(Nc2ccnc3cc(Cl)ccc23)ccc1O	6	2	3	57*!	-20
Cc1ccccc1-c1nnc2n1N=C(c1ccc(O)c(O)c1)CS2	·	29	·	·	·
CCOC(=O)C[N+](C)(C)CCOC1CC2CCC1(C)C2(C)C (configuration not stated)	14	13	4	-1	-3
CSc1ccc(/C=N/Nc2cccc(C(=O)O)c2)cc1	-146	·	-211	56*	-158
c1ccc(-c2nnc(-c3ccccn3)s2)nc1	-33	-34	-80	47*	-77
COc1ccc(N=C(NN)c2ccc3ccccc3n2)cc1	46	63*	77*	35	54
CCCCN1/C(=C/c2ccc3ccccc3[n+]2CC)Sc2ccccc21	49	·	48	52*	21
CCn1c2ccccc2c2cc(/C=N/NC(=O)c3cccc(C)c3)ccc21	-19	-13	-10	88*	-4
CCCCC#Cc1ccccc1COC[B-](F)(F)F	·	-42	·	·	·
CN1/C(=C/c2cc[n+](C)c3ccccc23)C=Cc2ccccc21	40	·	41	47*	32
O=C(Cn1cnc2c(nnn2Cc2ccc(Cl)cc2)c1=O)N1CCN(c2ccccc2)CC1	12	14	14	7	9
Cc1cc(Br)c(OCc2ccc(C(=O)N/N=C/c3ccc[nH]3)cc2)c(Br)c1	76*	-41	91*	-16	-10
CCCCCN1CCCCC(NC(=O)c2ccccc2C)C1=O (configuration not stated)	·	-6	·	·	·
Nc1ccc2nc(CCc3ccccc3)[nH]c2c1	-26	-18	-23	59*	-42
CN(C)S(=O)(=O)c1cccc(NC(=S)N/N=C/c2cccc(O)c2)c1	1	-23	14	1	17
CCCCCCNC(=O)C1CSCCS(=O)(=O)N1Cc1ccccc1 (configuration not stated)	·	6	·	·	·
N=C(N)c1ccc(O)cc1	-6	-11	17	6	2
CCOC(=O)C1=NOC(C(C)=O)(C(=O)NC2CCCC2)C1 (configuration not stated)	·	-22	·	·	·
CN(C)/C=C/C(=O)c1ccc2noc(-c3ccccc3)c2c1	38	13	-10	60*	42
CCOc1ccc(-c2nc(CSCC(=O)NCc3ccco3)c(C)o2)cc1	16	34	26	60*	23
COc1cccc(N=Nc2ccc(O)c3ncccc23)c1	-15	-36	-35	69*	-28
CCCCCCCCN1C(=O)[C@@H](CC(=O)NCC23CC4CC(CC(C4)C2)C3)C[C@@]2(C(=O)OC)C1=C[C@H](COCc1ccccc1)O[C@@H]2C	·	11	·	·	·
CC(C)c1ccc(NC(=S)NCc2cccs2)cc1	-88	-42	-24	-40	-34
O=C(CCc1ccccc1)N[C@H]1[C@@H](OC(=O)c2ccco2)CCC[C@@]12C(=O)N(Cc1ccccc1)c1ccccc12	·	15	·	·	·
SMILES	SRC3 inh	SRC2 inh	NR5A2 inv ag	EBV LMP1 NFkB	NCOA1 inh
COc1ccc(/C=C/C(=O)OCC(=O)Nc2ccc(C)cc2)cc1S(=O)(=O)N1CCOCC1	17	-24	-1	-9	-10
O=C(N/N=C/c1ccc[nH]1)c1ccc(O)cc1	-20	-11	-53	0	-38
O=C(CC(Nc1ccc(Cl)cc1Cl)C(=O)O)c1ccccc1 (configuration not stated)	64*	52	30	13	63*
COc1cc([C@@H]2c3cc4c(cc3[C@@H](O[C@@H]3O[C@@H]5CO[C@@H](C)O[C@H]5[C@H](O)[C@H]3O)[C@H]3COC(=O)[C@H]23)OCO4)cc(OC)c1O	65*	-24	61	70*	80*
COc1ccc2c(c1)CCCN2C(=O)C1CCCN(S(=O)(=O)c2cc(OC)ccc2OC)C1 (configuration not stated)	·	18	·	·	·
Cc1ccc(-n2c(Cc3cccs3)nnc2SCc2ccc([N+](=O)[O-])cc2)cc1	·	3	·	·	·
CN1C(=O)N(C)c2ccc(C=O)c3cccc1c23	1	-11	13	86*	5
COC(=O)[C@]1(Cc2ccccc2)NC=C(C(=O)c2ccc(F)cc2)[C@@H]1c1ccccc1	·	9	·	·	·
CCOc1ccccc1NC1=C(Cl)C(=O)N(c2ccc(OC)cc2)C1=O	22	4	40	4	8
CCCC[C@@H]1C(=O)N2N=Cc3cc(C)c(C)cc3[C@H]2N2N=Cc3cc(C)c(C)cc3[C@@H]12	·	2	·	·	·
FC(F)(F)c1cccc(Cn2ccc3ccc(-c4ccc5ccn(Cc6cccc(C(F)(F)F)c6)c5c4)cc32)c1	·	6	·	·	·
Brc1ccc2c(c1)CN1CCCC1=N2	39	-1	45	-49	61*
Nc1ccc2c(c1)C(=O)c1ccccc1-2	2	6	-16	5	-7
CNC(=O)COC(=O)c1ccccc1C(=O)c1ccc(Cl)c([N+](=O)[O-])c1	-49	-88	-13	8	-75
CN(C)c1ncnc2c1nnn2C1OC(CO)C(O)C1O (configuration not stated)	69*	31	98*	-64	64*
O=S1(=O)c2ccc(N3CCN(Cc4ccccc4F)CC3)cc2Oc2ccccc2CN1Cc1cn(Cc2cccc(F)c2)nn1	·	9	·	·	·
CC(C)(C)c1ccc(S(=O)(=O)N2CCC(C(=O)NCCC3=CCCCC3)CC2)cc1	·	-8	·	·	·
CC(C)(C)C(=O)NC(c1ccccc1)c1c(O)ccc2ccccc12 (configuration not stated)	3	-14	-9	-14	7
NC1=C(Br)C(=O)c2ncccc2C1=O	88*	75*	95*	70*	83*
COc1cccc(-c2sc3ccccc3c2-c2ccc(OCCN(C)C)cc2)c1	1	-3	-21	89*	-12
COc1ccc(OC)c(CCNC(=O)CCn2nc(C)c3c(C)n(-c4ccccc4)nc3c2=O)c1	-9	-16	6	55*	5
COc1ccc(N2CCN(CCCNC(=O)COc3ccc(C)cc3)CC2)cc1	·	2	·	·	·
O=C(NC1CCCCN(Cc2cccc(C(F)(F)F)c2)C1=O)c1ccc(COc2ccccc2)cc1 (configuration not stated)	·	12	·	·	·
O=C(c1noc2c1CSc1ccccc1-2)N1CCN(c2ccc(Cl)cc2)CC1	-17	-26	2	68*	4
O=C(CN1C(=O)c2ccccc2S1(=O)=O)c1ccc2c(c1)OCCO2	85*	89*	62	81*	82*
O=C(N/N=C/c1cccnc1)c1cc(-c2cccs2)nc2ccccc12	0	-11	1	58*	-1
O=C(CN1C(=O)c2ccccc2S1(=O)=O)c1ccccc1F	-43	8	-53	45*	-22
